Experimental data: PubChem BioAssay AID485317 (Broad Institute, 2010)
Hit rate of the full screen: of about 290,000 compounds, about 11,000 (3.8%) were called active. The full list was thinned out, with actives kept by preference. Values without a mark were called inactive.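 Rule for the calls: active = mean replicate inhibition above about 79%, with every replicate also reaching it (limit read from the data); inconclusive = only one of the two criteria met; inactive = mean below limit and not every replicate reaching it.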

Target: FAD-linked sulfhydryl oxidase ALR (Homo sapiens) (UniProt P55789)
Test: ALR-catalysed DTT oxidation blockers – biochemical, H2O2 detection, HRP-luminol luminescence, single point, primary screen (AID 485317)
Details: purified ALR, active compounds read high, concentration not given here

FAD-linked sulfhydryl oxidase ALR (Homo sapiens), sequence (P55789 whole entry, looked up): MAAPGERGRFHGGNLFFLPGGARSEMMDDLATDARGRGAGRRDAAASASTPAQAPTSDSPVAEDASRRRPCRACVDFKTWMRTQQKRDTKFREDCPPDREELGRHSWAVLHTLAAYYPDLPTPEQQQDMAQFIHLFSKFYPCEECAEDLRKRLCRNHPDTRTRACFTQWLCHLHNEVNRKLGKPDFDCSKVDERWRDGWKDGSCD

| Structure (SMILES) | inhibition |
| --- | --- |
| CCNC(=S)N1CCN(S(=O)(=O)c2ccc(Cl)s2)CC1 | -2.01% |
| COC(=O)[C@]1(C)CCC[C@@]2(C)C3CC[C@]4(OC(C)=O)C[C@@]3(CCC21)CC4=NO (stereo partly specified) | -3.27% |
| CCOc1ccc(CCNC(=O)COC(=O)c2c(OC)cccc2OC)cc1OCC | -5.28% |
| Cc1ccccc1NC(=O)CSc1ccc2nnc(-c3ccccn3)n2n1 | -1.94% |
| CCCCNC(=O)C(=O)c1ccccc1NC(C)=O | -1.84% |
| COc1ccc(NS(=O)(=O)c2cc(NC(=O)c3ccc(S(=O)(=O)N(C)C)cc3)ccc2N2CCOCC2)cc1 | 0.706% |
| COc1ccccc1CN1CC(C(=O)NCCc2cn[nH]c2)CCC1=O (stereo unspecified) | -0.59% |
| CC(=O)Nc1ccc(NC(=O)C(C)OC(=O)C2CC(=O)N(CCc3ccccc3)C2)cc1 (stereo unspecified) | -1.82% |
| COc1ccc(-c2csc(Nc3ccc(O)cc3)n2)cc1 | 74.3% |
| Oc1cc(O)c2c(c1)OC(c1ccc(O)c(O)c1)C(O)C2 (stereo unspecified) | 98.2% (active) |
| COc1cc(C=NNC(=O)c2cccnc2)ccc1OC(=O)c1ccccc1F | 20.1% |
| CC(OC(=O)CNC(=O)c1ccco1)C(=O)Nc1ccc(Cl)cn1 (stereo unspecified) | -1.13% |
| O=C(Nc1ccc(F)c([N+](=O)[O-])c1)C1CCCO1 (stereo unspecified) | -26.1% |
| NS(=O)(=O)c1ccc(NC(=O)COC(=O)CCc2c[nH]c3ccccc23)cc1 | 23.6% |
| NS(=O)(=O)c1ccc(CNC(=O)c2cccc(S(=O)(=O)N3CCc4ccccc43)c2)cc1 | -5.92% |
| CCn1c(Cc2ccccc2)nnc1SCC(=O)Nc1ccccc1 | -28.7% |
| Cc1ccc(OCc2n[nH]c(=S)n2-c2ccccc2)cc1 | 65.2% |
| COc1cc(/C=C(\C#N)C(=O)Nc2ccc3ccccc3c2)c([N+](=O)[O-])cc1OC | -17.7% |
| CCN(CC(=O)Nc1cc(Cl)ccc1C)C(=O)Cn1c(=O)cnc2ccccc21 | 0.937% |
| Cc1cc(=O)[nH]c(N/N=C/c2c(C)nn(-c3ccccc3Cl)c2Cl)n1 | 24.5% |
| N=c1c2c3c(sc2ncn1N)CCCC3 | -10.4% |
| CC(OC(=O)c1c(F)cccc1F)C(=O)NCCC1=CCCCC1 (stereo unspecified) | -6.45% |

| Structure (SMILES) | inhibition |
| --- | --- |
| CCC(C)Cn1c(O)cc2nn(-c3nc4ccccc4s3)c(=O)c-2c1C (stereo unspecified) | 98.9% (active) |
| Cc1ccccc1NC(=O)CSC1=NCCN1 | 99.1% (active) |
| CCCCNC(=O)Nc1c(C)cc(SC#N)cc1C | 96.7% (active) |
| Cc1cccc(N=C2SC(C)CN2C(=O)CN2C(=O)NC3(CCCC3)C2=O)c1 (stereo unspecified) | 2.77% |
| O=C(CCc1nc(-c2ccccc2)no1)Nc1cccc(C(=O)NC2CC2)c1 | 28.1% |
| O=C(Nc1cccc(F)c1)NC1CCCCCCC1 | 43.5% |
| Cc1ccc(NC(=O)C(C)Sc2nnc(C3CC3)n2C2CC2)cc1S(=O)(=O)N1CCOCC1 (stereo unspecified) | 96.1% (active) |
| Cc1nc2ccccc2n1CC(=O)N/N=C/c1cccnc1 | -8.97% |
| COc1ccc(-c2nn(-c3ccccc3)cc2CN2CCCO2)c(F)c1 | 83.5% (active) |
| CC1=C(C(=O)NC2CC(C)(C)Cc3c2cnn3-c2ccc(C)cc2)OCCO1 (stereo unspecified) | -16.8% |
| Cc1[nH]c2ccccc2c1/C=N/NC(=O)CNC(=O)c1ccc2c(c1)OCO2 | -4.62% |
| CC(C)(C)C1C/C(=C/c2ccco2)C(=O)/C(=C/c2ccco2)C1 (stereo unspecified) | 96.3% (active) |
| Cc1cccc(C(=O)N[C@H](C(=O)NCc2cccs2)C(C)C)c1 | 0.403% |
| Cn1sc(NC(=O)c2ccccc2)nc1=O | 88.6% (active) |
| C=CCn1c(SCc2ccc(C(=O)NCCO)cc2)nc2ccccc2c1=O | 98.7% (active) |
| CC1CCCCC1NC(=O)CSc1nnc(-c2ccncc2)n1CCCN(C)C (stereo unspecified) | -3.25% |
| Oc1ccc(N=Cc2c(O)ccc3ccccc23)cc1 | 99.5% (active) |
| CC(=O)c1ccc(-c2nnc(CCC(=O)N(C)Cc3cnc4ccccn34)o2)s1 | 96.1% (active) |
| O=C(O)c1ccccc1C(=O)NC1=NN(c2ccccc2)CC1 | 98.4% (active) |
| CCn1nnc2cc(C(=O)Nc3ccc(C(=O)OC(C)C)cc3)ccc21 | -0.266% |
| CN(Cc1ccccc1)C(=O)COC(=O)/C=C/c1ccc2c(c1)OCO2 | 0.927% |
| N#Cc1cccc(OC(=O)c2ccc3c(=O)n4c(nc3c2)CCC4)c1 | 43.5% |

| Structure (SMILES) | inhibition |
| --- | --- |
| CCCCN1C(=O)/C(=C2/Sc3ccc(Cl)cc3N2CC)SC1=S | -23.2% |
| Cc1ccc(S(=O)(=O)NCCC(=O)OCC(=O)N(C)c2ccccc2)cc1 | -0.745% |
| O=C(NCc1ccco1)/C(=C/c1cccc([N+](=O)[O-])c1)NC(=O)c1ccco1 | 69.6% |
| COc1ccc(F)cc1S(=O)(=O)NCC(c1ccc2c(c1)OCO2)N1CCN(C)CC1 (stereo unspecified) | -4.58% |
| O=C(COC(=O)COc1cc(Cl)c(Cl)cc1Cl)NC1CC1 | -25.6% |
| COc1ccccc1-c1nnc2n1N=C(c1ccc(OC(F)F)c(OCC3CC3)c1)CS2 | 0.875% |
| C=CCOc1ccc(/C=C/C(=O)OCC(=O)NC(C)c2ccc(F)cc2)cc1 (stereo unspecified) | -7.12% |
| Cn1c(N)c(C(=O)COC(=O)/C=C/c2cccc(C(F)(F)F)c2)c(=O)n(C)c1=O | -1.31% |
| Cc1ccc2nc(C)cc(N/N=C/c3ccc(F)cc3)c2c1 | 68.2% |
| Cc1[nH]n(-c2ccc([N+](=O)[O-])cc2)c(=O)c1C=NCCN1CCN(C(=O)c2ccccc2F)CC1 | -0.584% |
| Cc1noc(C)c1NC(=O)Nc1cccc2c1O[C@H](CN(C)C(=O)Nc1ccccc1)[C@@H](C)CN([C@H](C)CO)C2=O | 1.38% |
| Cc1nc(SCc2ccc(F)cc2)c([N+](=O)[O-])[nH]1 | 1.42% |
| CC(C)CC1(C)NC(=O)N(CC(=O)Nc2ccc3c(c2)OCCO3)C1=O (stereo unspecified) | 4.51% |
| COc1ccc(OCC(=O)Nc2ccc(N3CCC(C)CC3)cc2)cc1 | 1.79% |
| C/C(CC(=O)Nc1cccc(C(F)(F)F)c1)=N\NC(=O)C(=O)NCC(C)C | -10.3% |
| CC(=N\NC(=O)c1cc(Br)ccc1O)/C(=N/O)C(=O)Nc1ccccc1 | 85.8% (active) |
| CCc1nnc(NS(=O)(=O)c2ccc(NC(=O)c3cccc(OC(F)(F)C(F)F)c3)cc2)s1 | 88.3% (active) |
| CCN(C(=O)CSc1cccc[n+]1[O-])c1ccccc1 | -7.12% |
| CCOC(=O)C1(O)CC(C)=NN1C(=O)c1cccc(Br)c1 (stereo unspecified) | -4.22% |
| CCOc1ccc(-n2c(SCC(=O)Nc3ccc(OC)cc3)nc3sc4c(c3c2=O)CCN(C)C4)cc1 | 98.6% (active) |
| Cc1ccc(C(=O)NCCNC(=O)c2ccccc2)cc1 | -3.69% |
| NS(=O)(=O)c1ccc(N=Nc2c(O)[nH]c3ccc(Br)cc23)cc1 | -3.47% |

| Structure (SMILES) | inhibition |
| --- | --- |
| NS(=O)(=O)c1cccc(NC(=O)COC(=O)c2cc([N+](=O)[O-])ccc2N2CCCC2)c1 | -0.799% |
| COc1ccc(NC(=O)CSc2nc(C)cs2)cc1 | -14.7% |
| Clc1ccc(-c2csc(-c3ccncc3)n2)cc1 | -4.48% |
| Cc1[nH]c2ccccc2c1C(=O)C(C)Sc1nnc(C2CC2)o1 (stereo unspecified) | -3.37% |
| Cc1ccc(-n2[nH]c(C)c(/C=N/N3C(=O)c4cccc5cccc(c45)C3=O)c2=O)cc1 | -15.1% |
| COC(=O)C1=C(C)N(c2ccc(Br)cc2)C(=O)/C1=C\c1ccco1 | 3.31% |
| COc1cc(/C=C2\Oc3ccc(C#Cc4ccc(O)cc4)cc3C2=O)cc(OC)c1 | 4.14% |
| CC(C)NC(=O)NC(=O)COC(=O)c1ccc(NC(=O)CC#N)cc1 | 98.6% (active) |
| Cc1nc(C)c(-c2csc(NCCc3ccccc3)n2)s1 | 24% |
| O=C(NCCS(=O)(=O)N1CCN(c2ccccc2)CC1)c1ccco1 | 4.33% |
| Cc1noc(C)c1S(=O)(=O)N(C)C[C@H]1Oc2ccc(NC(=O)C3CCCCC3)cc2C(=O)N([C@H](C)CO)C[C@@H]1C | 0.231% |
| O=C1C=C(c2cccc(Br)c2)C[C@@H](c2ccc(F)cc2)C1 | -0.0525% |
| Cc1ccc(-c2nc(CS(=O)(=O)CC(=O)NCc3ccc4c(c3)OCO4)c(C)o2)cc1 | -0.75% |
| COC(=O)N/N=C/c1ccc(/C=N/NC(=O)OC)cc1 | -1.28% |
| CCC(C)c1ccc(NC(=O)COC(=O)C2CCCC2)cc1 (stereo unspecified) | 0.804% |
| Cc1ccccc1-c1cc(C(=O)NCc2cccs2)n(CC2CC(c3cccnc3)=NO2)n1 (stereo unspecified) | 8.05% |
| Cc1ccc(S(=O)(=O)N2CCCCC2)cc1NC(=O)CCNC(=O)c1ccccc1 | -5.33% |
| C=CC[C@H](CC(=O)N(CCO)Cc1ccccc1)C(=O)N[C@@H](COC(=O)[C@@H](CC=C)Cc1ccc(F)cc1)Cc1ccccc1 | -4.83% |
| CCN1C(=O)[C@H]2[C@@H](c3ccc(-c4ccc(OC)cc4)cc3)N[C@@](Cc3ccccc3)(C(=O)OC)[C@H]2C1=O | 3.62% |
| COc1ccc(C(=O)N/N=C2\CCS(=O)(=O)c3ccc(F)cc32)cc1OC | -0.529% |
